Active and inactive are the calls of the source. Rule as the data show it: active = fold change permeability below about 0.7 or above about 1.3; inactive = in between.
Assay: modulators of brain endothelial barrier permeability, primary screen, cell-based, FITC-avidin fluorescence, HTS (AID 1963498); also: test concentration not given here
Settings: actives lie on both sides
For `CCO/C([O-])=N/c1c[n+](N2CCOCC2)no1`, the fold change permeability was 0.8 (inactive).
For `Nc1nc(OCc2ccccc2)c2[nH]cnc2n1`, the fold change permeability was 1 (inactive).
In the case of `Cc1ccc(C(=O)Nc2ccc(S(=O)(=O)O)c3cc(S(=O)(=O)O)cc(S(=O)(=O)O)c23)cc1NC(=O)c1cccc(NC(=O)Nc2cccc(C(=O)Nc3cc(C(=O)Nc4ccc(S(=O)(=O)O)c5cc(S(=O)(=O)O)cc(S(=O)(=O)O)c45)ccc3C)c2)c1`, the fold change permeability is reported as 1.3 (active).
For `NC(Cc1ccc(Cl)cc1)C(=O)O` (stereo not given), the fold change permeability was 0.9 (inactive).
With `O=C(O)CCCCC1CCSS1` (stereo not given) the fold change permeability was 0.7 (active).
In the case of `NC1(C(=O)O)CCc2cc(C(=O)O)ccc21` (stereo not given), the fold change permeability is reported as 1.1 (inactive).
With `CCCn1c(=O)c2c(ncn2C)n(CCC)c1=O` the fold change permeability was 1 (inactive).
With `CC(=O)OCC(=O)[C@@]1(O)CC[C@H]2[C@@H]3CCC4=CC(=O)CC[C@]4(C)[C@H]3C(=O)C[C@@]21C` the fold change permeability was 0.9 (inactive).
With `CN(C)CCOC(=O)COc1ccc(Cl)cc1` the fold change permeability was 0.9 (inactive).
With `CCc1ccc(OCC(=O)Nc2ccc(F)c([N+](=O)[O-])c2)cc1` the fold change permeability was 1.1 (inactive).
With `CC(=O)N[C@@H](Cc1c[nH]c2ccccc12)C(=O)OCc1cc(C(F)(F)F)cc(C(F)(F)F)c1` the fold change permeability was 0.9 (inactive).
For `O=C(Nc1nc2ccccc2n1CCN1CCOCC1)c1cccc([N+](=O)[O-])c1`, the fold change permeability was 1.9 (active).
With `Cn1cc(C(=O)OCC2CCN(CCNS(C)(=O)=O)CC2)c2ccccc21` the fold change permeability was 1 (inactive).
With `CCOC(=O)c1c(CSc2ccccc2)n(C)c2cc(Br)c(O)c(CN(C)C)c12` the fold change permeability was 1.4 (active).
For `COc1ccc2[nH]cc(CCNC(C)=O)c2c1`, the fold change permeability was 0.8 (inactive).

From PubChem BioAssay
